# Measured values as given in the supplement of paper PMC8728848.
# The entries come from a sample that favours the strongest signals as a whole.
# B1: GNAT (Pseudomonas aeruginosa), Q9HV14 (protein)
# chain: MQLSHRPAETGDLETVAGFPQDRDELFYCYPKAIWPFSVAQLAAAIAERRGSTVAVHDGQVLGFANFYQWQHGDFCALGNMMVAPAARGLGVARYLIGVMENLAREQYKARLMKISCFNANAAGLLLYTQLGYQPRAIAERHDPDGRRVALIQMDKPLEP
# Legend:
# Experiment in all cases: glycan array binding signal (z-score within array); higher = stronger binding
# Details in all cases: glycan notation: IUPAC condensed, linker removed
# [1] = biological target: Fuc(a1-2)Gal(b1-3)[Fuc(a1-4)]GlcNAc(b1-2)Man(a1-3)[Fuc(a1-2)Gal(b1-3)[Fuc(a1-4)]GlcNAc(b1-2)Man(a1-6)]Man(b1-4)GlcNAc(b1-4)GlcNAc
# In short: (§1)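 The Consortium for Functional Glycomics database supplied 3228 glycan arrays, of which those lacking an available protein sequence were dropped. The binding signal, a within-array Z-score, was averaged across arrays of the same protein sequence and across linkers. Negative scores can be read as non-binding.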
# [2] = biological target: Fuc(a1-2)Gal(b1-3)[Fuc(a1-4)]GlcNAc(b1-3)[Fuc(a1-3)[Gal(b1-4)]GlcNAc(b1-6)]Gal(b1-4)Glc
# In short: as §1
# [3] = biological target: Fuc(a1-2)Gal(b1-4)[Fuc(a1-3)]GlcNAc(b1-3)Gal(b1-4)[Fuc(a1-3)]GlcNAc(b1-3)Gal(b1-4)[Fuc(a1-3)]GlcNAc
# In short: as §1
# [4] = biological target: Fuc(a1-2)Gal(b1-4)[Fuc(a1-3)]GlcNAc(b1-3)GalNAc
# In short: as §1
# Fuc(a1-2)Gal6S(b1-4)Glc = biological target: Fuc(a1-2)Gal6S(b1-4)Glc
# In short: as §1
# [5] = biological target: Fuc(a1-2)[Gal(a1-4)]Gal(b1-4)GlcNAc
# In short: as §1
# [6] = biological target: Fuc(a1-2)[GalNAc(a1-3)]Gal(b1-3)GalNAc(a1-3)[Fuc(a1-2)]Gal(b1-4)GlcNAc
# In short: as §1
# [7] = biological target: Fuc(a1-2)[GalNAc(a1-3)]Gal(b1-3)GlcNAc(b1-3)GalNAc
# In short: as §1
# [8] = biological target: Fuc(a1-2)[GalNAc(a1-3)]Gal(b1-4)[Fuc(a1-3)]GlcNAc(b1-3)GalNAc
# In short: as §1
# [9] = biological target: Fuc(a1-3)[Gal(b1-4)]GlcNAc(b1-6)GalNAc
# In short: as §1
# [10] = biological target: Gal(a1-3)Gal(b1-3)GlcNAc(b1-2)Man(a1-3)[Gal(a1-3)Gal(b1-3)GlcNAc(b1-2)Man(a1-6)]Man(b1-4)GlcNAc(b1-4)GlcNAc
# In short: as §1
# [11] = biological target: Gal(a1-3)Gal(b1-4)[Fuc(a1-3)]GlcNAc(b1-2)Man(a1-3)[Gal(a1-3)Gal(b1-4)[Fuc(a1-3)]GlcNAc(b1-2)Man(a1-6)]Man(b1-4)GlcNAc(b1-4)GlcNAc
# In short: as §1
# [12] = biological target: Gal(b1-3)GlcNAc(b1-3)Gal(b1-3)GlcNAc
# In short: as §1
# [13] = biological target: Gal(b1-3)[Fuc(a1-4)]GlcNAc(b1-3)Gal(b1-4)[Fuc(a1-3)]GlcNAc
# In short: as §1
# [14] = biological target: Gal(b1-3)[Neu5Ac(a2-6)]GalNAc
# In short: as §1
# [15] = biological target: Gal(b1-4)GalNAc(a1-3)[Fuc(a1-2)]Gal(b1-4)GlcNAc
# In short: as §1
# [16] = biological target: Gal(b1-4)GlcNAc(b1-2)[Gal(b1-4)GlcNAc(b1-6)]Man(a1-6)[Gal(b1-4)GlcNAc(b1-2)Man(a1-3)]Man(b1-4)GlcNAc(b1-4)GlcNAc
# In short: as §1
# [17] = biological target: Gal(b1-4)GlcNAc(b1-2)[Gal(b1-4)GlcNAc(b1-6)]Man(a1-6)[GlcNAc(b1-4)][Gal(b1-4)GlcNAc(b1-2)Man(a1-3)]Man(b1-4)GlcNAc(b1-4)GlcNAc
# In short: as §1
# [18] = biological target: Gal(b1-4)GlcNAc(b1-3)Gal(b1-4)[Fuc(a1-3)GlcNAc(b1-6)]Gal(b1-4)Glc
# In short: as §1
# [19] = biological target: Gal(b1-4)GlcNAc(b1-3)[Gal(b1-4)GlcNAc(b1-6)]Gal(b1-4)GlcNAc
# In short: as §1
# Gal3S(b1-4)GlcNAc6S = biological target: Gal3S(b1-4)GlcNAc6S
# In short: as §1
# [20] = biological target: Gal3S(b1-4)[Fuc(a1-3)]Glc
# In short: as §1
# [21] = biological target: Gal3S(b1-4)[Fuc(a1-3)]Glc6S
# In short: as §1
# Gal3S4S(b1-4)GlcNAc = biological target: Gal3S4S(b1-4)GlcNAc
# In short: as §1
# Gal3S6S(b1-4)GlcNAc6S = biological target: Gal3S6S(b1-4)GlcNAc6S
# In short: as §1
# [22] = biological target: GalNAc(b1-3)Gal(a1-4)Gal(b1-4)GlcNAc
# In short: as §1
# Glc(a1-6)Glc(a1-6)Glc = biological target: Glc(a1-6)Glc(a1-6)Glc
# In short: as §1
# [23] = biological target: GlcNAc(a1-4)Gal(b1-4)GlcNAc(b1-3)Gal(b1-4)[Fuc(a1-3)]GlcNAc(b1-3)Gal(b1-4)[Fuc(a1-3)]GlcNAc
# In short: as §1
# [24] = biological target: GlcNAc(b1-2)[GlcNAc(b1-4)]Man(a1-3)[GlcNAc(b1-4)][GlcNAc(b1-2)Man(a1-6)]Man(b1-4)GlcNAc(b1-4)GlcNAc
# In short: as §1
# [25] = biological target: GlcNAc(b1-2)[GlcNAc(b1-6)]Man(a1-6)[GlcNAc(b1-2)Man(a1-3)]Man(b1-4)GlcNAc(b1-4)GlcNAc
# In short: as §1
# [26] = biological target: GlcNAc(b1-4)[GlcNAc(b1-6)]GalNAc
# In short: as §1
# [27] = biological target: Neu5Ac(a2-3)Gal(b1-3)GlcNAc6S
# In short: as §1
# [28] = biological target: Neu5Ac(a2-3)Gal(b1-4)GlcNAc(b1-3)Gal
# In short: as §1
# [29] = biological target: Neu5Ac(a2-3)Gal(b1-4)GlcNAc(b1-6)[Neu5Ac(a2-3)Gal(b1-3)]GalNAc
# In short: as §1
# [30] = biological target: Neu5Ac(a2-3)Gal(b1-4)[Fuc(a1-3)]GlcNAc(b1-3)GalNAc
# In short: as §1
# [31] = biological target: Neu5Ac(a2-3)Gal(b1-4)[Fuc(a1-3)]GlcNAc(b1-6)[Gal(b1-3)]GalNAc
# In short: as §1
# [32] = biological target: Neu5Ac(a2-3)[Neu5Ac(a2-6)]GalNAc
# In short: as §1
# [33] = biological target: Neu5Ac(a2-6)Gal(b1-4)GlcNAc(b1-2)Man(a1-3)[GlcNAc(b1-2)Man(b1-4)GlcNAc(b1-2)Man(a1-6)]Man(b1-4)GlcNAc(b1-4)GlcNAc
# In short: as §1
# [34] = biological target: Neu5Ac(a2-6)Gal(b1-4)GlcNAc(b1-3)Gal(b1-3)GlcNAc
# In short: as §1
# Neu5Ac(a2-6)GalNAc = biological target: Neu5Ac(a2-6)GalNAc
# In short: as §1
# [35] = biological target: Neu5Ac(a2-8)Neu5Ac(a2-3)[GalNAc(b1-4)]Gal(b1-4)Glc
# In short: as §1
# Neu5Ac(b2-6)GalNAc = biological target: Neu5Ac(b2-6)GalNAc
# In short: as §1
# [36] = biological target: Neu5Gc(a2-6)Gal(b1-4)GlcNAc
# In short: as §1
binder,measurement,setting,value
B1,glycan array binding signal (z-score),[1],2.54
same,glycan array binding signal (z-score),[2],-0.247
same,glycan array binding signal (z-score),[3],-0.411
same,glycan array binding signal (z-score),[4],4.04
same,glycan array binding signal (z-score),Fuc(a1-2)Gal6S(b1-4)Glc,-0.374
same,glycan array binding signal (z-score),[5],-0.398
same,glycan array binding signal (z-score),[6],-0.345
same,glycan array binding signal (z-score),[7],5.4
same,glycan array binding signal (z-score),[8],4.86
same,glycan array binding signal (z-score),[9],5.07
same,glycan array binding signal (z-score),[10],2.69
same,glycan array binding signal (z-score),[11],4.4
same,glycan array binding signal (z-score),[12],0.929
same,glycan array binding signal (z-score),[13],-0.315
same,glycan array binding signal (z-score),[14],0.421
same,glycan array binding signal (z-score),[15],-0.14
same,glycan array binding signal (z-score),[16],1.21
same,glycan array binding signal (z-score),[17],-0.222
same,glycan array binding signal (z-score),[18],0.293
same,glycan array binding signal (z-score),[19],-0.269
same,glycan array binding signal (z-score),Gal3S(b1-4)GlcNAc6S,-0.322
same,glycan array binding signal (z-score),[20],-0.301
same,glycan array binding signal (z-score),[21],6.54
same,glycan array binding signal (z-score),Gal3S4S(b1-4)GlcNAc,-0.461
same,glycan array binding signal (z-score),Gal3S6S(b1-4)GlcNAc6S,-0.379
same,glycan array binding signal (z-score),[22],-0.284
same,glycan array binding signal (z-score),Glc(a1-6)Glc(a1-6)Glc,-0.33
same,glycan array binding signal (z-score),[23],3.72
same,glycan array binding signal (z-score),[24],-0.318
same,glycan array binding signal (z-score),[25],-0.257
same,glycan array binding signal (z-score),[26],-0.407
same,glycan array binding signal (z-score),[27],-0.165
same,glycan array binding signal (z-score),[28],-0.403
same,glycan array binding signal (z-score),[29],-0.097
same,glycan array binding signal (z-score),[30],2.77
same,glycan array binding signal (z-score),[31],5.03
same,glycan array binding signal (z-score),[32],-0.405
same,glycan array binding signal (z-score),[33],-0.293
same,glycan array binding signal (z-score),[34],-0.3
same,glycan array binding signal (z-score),Neu5Ac(a2-6)GalNAc,-0.404
same,glycan array binding signal (z-score),[35],-0.165
same,glycan array binding signal (z-score),Neu5Ac(b2-6)GalNAc,-0.413
same,glycan array binding signal (z-score),[36],-0.437
